Measured values taken from PubChem BioAssay (EPA / NIEHS).
Inconclusive results are not listed. Calls of active or inactive are those of the source. How the source made its calls, unless noted: active means hit-call score of the fitted dose curve at least 0.9, where 1 is the maximum; inactive means score below 0.9.

Experiments:
[1] = biological target: Retinoic acid receptor RXR-alpha (Homo sapiens) (UniProt P19793); assay: ATG_RXRa_TRANS: Attagene TRANS-FACTORIAL HepG2 Assay for human Retinoid X Receptor alpha (RXRa) (AID 2283012; active means hit-call score of the fitted dose curve at least 0.9, where 1 is the maximum)
Sequence of Retinoic acid receptor RXR-alpha (Homo sapiens) (P19793 whole entry, looked up, the tested form may be a part): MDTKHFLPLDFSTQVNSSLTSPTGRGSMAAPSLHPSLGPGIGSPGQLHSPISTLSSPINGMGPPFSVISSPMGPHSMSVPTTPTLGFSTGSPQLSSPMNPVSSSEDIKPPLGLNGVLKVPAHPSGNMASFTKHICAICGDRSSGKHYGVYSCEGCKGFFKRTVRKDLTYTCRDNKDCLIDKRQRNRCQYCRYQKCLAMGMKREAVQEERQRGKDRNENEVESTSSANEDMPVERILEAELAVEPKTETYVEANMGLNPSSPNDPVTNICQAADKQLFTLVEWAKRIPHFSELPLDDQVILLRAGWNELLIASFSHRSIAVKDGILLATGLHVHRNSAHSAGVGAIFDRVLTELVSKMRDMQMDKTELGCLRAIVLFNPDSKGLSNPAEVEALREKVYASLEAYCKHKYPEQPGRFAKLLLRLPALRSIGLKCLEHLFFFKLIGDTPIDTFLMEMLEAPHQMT
In short: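 Transient transfection of human HepG2 with multiple GAL4-UAS reporter constructs; 24 h compound exposure; total RNA isolated, reverse-transcribed, PCR-amplified, 6-FAM labelled, HpaI-cut, resolved by capillary electrophoresis. Positive-direction fit versus DMSO.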

[2] = biological target: human Retinoid X Receptor beta (RXRb), RXRB (gene 6257) (UniProt P28702); assay: ATG_RXRb_TRANS: Attagene TRANS-FACTORIAL HepG2 Assay for human Retinoid X Receptor beta (RXRb) (AID 2283013; active means hit-call score of the fitted dose curve at least 0.9, where 1 is the maximum)
Sequence of human Retinoid X Receptor beta (RXRb), RXRB (gene 6257) (P28702 whole entry, looked up, the tested form may be a part): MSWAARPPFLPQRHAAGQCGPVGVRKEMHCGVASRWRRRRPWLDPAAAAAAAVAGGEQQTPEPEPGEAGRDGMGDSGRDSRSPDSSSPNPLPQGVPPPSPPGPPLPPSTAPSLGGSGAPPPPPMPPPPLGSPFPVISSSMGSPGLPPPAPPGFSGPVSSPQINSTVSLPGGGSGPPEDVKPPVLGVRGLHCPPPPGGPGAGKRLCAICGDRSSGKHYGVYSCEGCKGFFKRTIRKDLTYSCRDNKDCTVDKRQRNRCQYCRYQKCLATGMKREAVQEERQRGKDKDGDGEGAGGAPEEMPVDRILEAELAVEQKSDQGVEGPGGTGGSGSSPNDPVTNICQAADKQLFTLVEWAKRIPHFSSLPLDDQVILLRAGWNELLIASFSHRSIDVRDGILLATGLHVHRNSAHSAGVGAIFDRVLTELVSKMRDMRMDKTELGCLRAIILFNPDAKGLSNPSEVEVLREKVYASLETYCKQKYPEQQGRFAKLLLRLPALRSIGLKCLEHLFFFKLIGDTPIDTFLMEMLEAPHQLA
In short: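 Transfect HepG2 with GAL4-UAS multi-reporter constructs (chimeric NR-Gal4, TRANS format); dose compound 24 h; isolate RNA, RT-PCR, FAM primer extension, HpaI digest; quantify by capillary electrophoresis; positive direction vs DMSO.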

[3] = read-out: E-selectin (Homo sapiens) (UniProt P16581); assay: BSK_3C_Eselectin: BioMAP Diversity Plus: 3C Assay for Eselectin Biomarker Activity (AID 2283015); conditions: primary human endothelial cells (HUVEC); actives raise or lower the signal
In short: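 HUVEC, 3C stimulation; compound exposure 24 h; E-selectin by ELISA; gain- or loss-of-signal fitted bidirectionally vs DMSO baseline.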

[4] = read-out: Interleukin-1 alpha (IL1a), IL1A (gene 3552); assay: BSK_BE3C_IL1a: BioMAP Diversity Plus: BE3C Assay for Interleukin-1 alpha (IL1a) Biomarker Activity (AID 2283016); conditions: primary human bronchial epithelial cells; actives raise or lower the signal
In short: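 BE3C primary human bronchial epithelium; cpd 24 h; IL-1a by ELISA; bidirectional fit vs DMSO; parallel SRB (0.1% SRB, 10% TCA fix, 560 nm) for cytotoxicity.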

[5] = read-out: Monocyte Chemoattractant Protein-1 (MCP1), CCL2 (gene 6347); assay: BSK_3C_MCP1: BioMAP Diversity Plus: 3C Assay for Monocyte Chemoattractant Protein-1 (MCP1) Biomarker Activity (AID 2283017); conditions: primary human endothelial cells (HUVEC); actives raise or lower the signal
In short: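 HUVEC, 3C system; 24 h chemical exposure; MCP-1 by ELISA; bidirectional curve fit vs DMSO baseline.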

[6] = read-out: Monocyte Chemoattractant Protein-1 (MCP1), CCL2 (gene 6347); assay: BSK_4H_MCP1: BioMAP Diversity Plus: 4H Assay for Monocyte Chemoattractant Protein-1 (MCP1) Biomarker Activity (AID 2283018); conditions: primary human endothelial cells (HUVEC); actives raise or lower the signal
In short: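 ELISA read-out of MCP-1 from human vascular endothelial primary cells taken at 24 hours after compound exposure. Activity was fitted in both directions relative to DMSO, which served as negative control.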

[7] = read-out: Human Leukocyte Antigen - DR isotype (HLADR), HLA-DRA (gene 3122); assay: BSK_3C_HLADR: BioMAP Diversity Plus: 3C Assay for Human Leukocyte Antigen - DR isotype (HLADR) Biomarker Activity (AID 2283019); conditions: primary human endothelial cells (HUVEC); actives raise or lower the signal
In short: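 HUVEC, 3C stimulation, 24 h post-dose; HLA-DR by ELISA; bidirectional curve fit vs DMSO baseline; gain or loss of signal scored.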

[8] = read-out: Interleukin-8 (IL8), CXCL8 (gene 3576); assay: BSK_3C_IL8: BioMAP Diversity Plus: 3C Assay for Interleukin-8 (IL8) Biomarker Activity (AID 2283020); conditions: primary human endothelial cells (HUVEC); actives raise or lower the signal
In short: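 ELISA read-out of IL-8 from human umbilical vein endothelium, measured 24 h after chemical dosing. Activity is expressed relative to DMSO negative control, with both increases and decreases fitted.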

[9] = read-out: Monokine induced gamma interferon (MIG), CXCL9 (gene 4283); assay: BSK_3C_MIG: BioMAP Diversity Plus: 3C Assay for Monokine induced gamma interferon (MIG) Biomarker Activity (AID 2283021); conditions: primary human endothelial cells (HUVEC); actives raise or lower the signal;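 on AC50: MIG protein level measured by immunoassay in the treated endothelial cultures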
In short: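 Read-out is ELISA detection of MIG on human umbilical vein endothelial cells, taken 24 h after dosing. Gain or loss of signal was scored relative to DMSO controls using bidirectional curve fitting.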

[10] = biological target: human Vitamin D Receptor (VDR), VDR (gene 7421) (UniProt P11473); assay: ATG_VDR_TRANS: Attagene TRANS-FACTORIAL HepG2 Assay for human Vitamin D Receptor (VDR) (AID 2283022; active means hit-call score of the fitted dose curve at least 0.9, where 1 is the maximum)
Sequence of human Vitamin D Receptor (VDR), VDR (gene 7421) (P11473 whole entry, looked up, the tested form may be a part): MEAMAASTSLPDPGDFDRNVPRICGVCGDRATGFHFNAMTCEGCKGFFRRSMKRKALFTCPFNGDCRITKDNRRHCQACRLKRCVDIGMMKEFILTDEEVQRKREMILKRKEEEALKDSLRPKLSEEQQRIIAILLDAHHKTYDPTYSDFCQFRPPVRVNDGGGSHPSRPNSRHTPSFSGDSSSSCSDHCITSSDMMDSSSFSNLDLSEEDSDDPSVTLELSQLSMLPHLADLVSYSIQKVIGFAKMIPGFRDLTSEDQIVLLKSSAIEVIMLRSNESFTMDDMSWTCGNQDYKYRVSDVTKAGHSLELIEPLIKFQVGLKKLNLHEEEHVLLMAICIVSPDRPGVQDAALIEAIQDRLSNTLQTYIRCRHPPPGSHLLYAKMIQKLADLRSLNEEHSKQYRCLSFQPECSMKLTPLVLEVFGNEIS
In short: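 RT-PCR/capillary electrophoresis read-out of reporter mRNA induction in transiently transfected HepG2; 24 h dosing; chimeric NR-Gal4 (TRANS format); gain-of-signal fit against DMSO baseline.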

[11] = BSK_3C_SRB: Viability Assessment in the BioMAP Diversity Plus: 3C Assay (AID 2283023); conditions: primary human endothelial cells (HUVEC);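 further: fitted both ways against DMSO so a hit may be signal rise or drop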
In short: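 HUVEC, 24 h post-dose; 10% TCA fix, 0.1% SRB stain, A560 nm. Bidirectional curve fit vs DMSO negative control.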

[12] = read-out: Matrix Metallopeptidase 1 (MMP1), MMP1 (gene 4312); assay: BSK_BE3C_MMP1: BioMAP Diversity Plus: BE3C Assay for Matrix Metallopeptidase 1 (MMP1) Biomarker Activity (AID 2283024); conditions: primary human bronchial epithelial cells; actives raise or lower the signal
In short: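 Human bronchial epithelial cells (BE3C system) exposed to compound for 24 h; MMP1 then quantified by ELISA. Activity was fitted in both directions relative to DMSO.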

[13] = BSK_3C_Vis: BioMAP Diversity Plus: 3C Assay for Morphology Visualization (AID 2283025); conditions: primary human endothelial cells (HUVEC);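 further: fitted both ways so gain or loss versus DMSO counts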;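 on AC50: light microscopy image of cell morphology used as background control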
In short: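 Chemicals were added to primary human umbilical vein endothelium, cells were incubated 24 h, and morphology was then visualized by light microscopy. Gain or loss of signal was fitted bidirectionally relative to DMSO.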

[14] = read-out: Pselectin, SELP (gene 6403); assay: BSK_4H_Pselectin: BioMAP Diversity Plus: 4H Assay for Pselectin Biomarker Activity (AID 2283026); conditions: primary human endothelial cells (HUVEC); actives raise or lower the signal
In short: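 ELISA read-out of P-selectin on human umbilical vein endothelium after 24 h of dosing. Values derive from bidirectional fitting relative to DMSO. Parallel SRB protein staining flagged overt cytotoxicity.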

[15] = BSK_4H_SRB: Viability Assessment in the BioMAP Diversity Plus: 4H Assay (AID 2283027); conditions: primary human endothelial cells (HUVEC);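 further: cells exposed to compound for 24 h before staining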;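 on AC50: curves fitted both ways versus DMSO so AC50 may be loss or gain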
In short: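 Absorbance at 560 nm of SRB-stained total protein served as the viability read-out in confluent primary human umbilical vein endothelium 24 h after chemical treatment. Curves were fitted bidirectionally against DMSO as negative control.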

[16] = BSK_BE3C_SRB: Viability Assessment in the BioMAP Diversity Plus: BE3C Assay (AID 2283028); conditions: primary human bronchial epithelial cells;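 on AC50: fitted both ways so AC50 may mark signal gain or loss versus DMSO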
In short: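 Primary human bronchial epithelium; chemical dosing, 24 h; 10% TCA fix, 0.1% SRB stain, A560; bidirectional fit vs DMSO baseline.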

[17] = read-out: Thrombomodulin, THBD (gene 7056); assay: BSK_3C_Thrombomodulin: BioMAP Diversity Plus: 3C Assay for Thrombomodulin Biomarker Activity (AID 2283029); conditions: primary human endothelial cells (HUVEC); actives raise or lower the signal
In short: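 Read-out is ELISA of thrombomodulin on human umbilical vein endothelium 24 h after chemical dosing. Gain or loss of signal is scored relative to DMSO. Overt cytotoxicity is checked in parallel cultures by sulforhodamine B staining.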

[18] = read-out: Urokinase-type plasminogen activator receptor (uPAR), PLAUR (gene 5329); assay: BSK_4H_uPAR: BioMAP Diversity Plus: 4H Assay for Urokinase-type plasminogen activator receptor (uPAR) Biomarker Activity (AID 2283030); conditions: primary human endothelial cells (HUVEC); actives raise or lower the signal
In short: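 HUVEC, 24 h post-dose; uPAR by ELISA; bidirectional fit vs DMSO baseline.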

[19] = read-out: Vascular endothelial growth factor receptor 2 (Homo sapiens) (UniProt P35968); assay: BSK_4H_VEGFRII: BioMAP Diversity Plus: 4H Assay for Vascular endothelial growth factor receptor 2 (VEGFR2) Biomarker Activity (AID 2283031); conditions: primary human endothelial cells (HUVEC); actives raise or lower the signal
In short: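 HUVEC (human primary), 4H system; 24 h post-dose; VEGFRII by ELISA; bidirectional curve fit vs DMSO baseline; gain or loss of signal scored.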

[20] = biological target: human Thyroid Receptor alpha (THRa1), THRA (gene 7067) (UniProt P10827); assay: ATG_THRa1_TRANS: Attagene TRANS-FACTORIAL HepG2 Assay for human Thyroid Receptor alpha (THRa1) (AID 2283014; active means hit-call score of the fitted dose curve at least 0.9, where 1 is the maximum)
Sequence of human Thyroid Receptor alpha (THRa1), THRA (gene 7067) (P10827 whole entry, looked up, the tested form may be a part): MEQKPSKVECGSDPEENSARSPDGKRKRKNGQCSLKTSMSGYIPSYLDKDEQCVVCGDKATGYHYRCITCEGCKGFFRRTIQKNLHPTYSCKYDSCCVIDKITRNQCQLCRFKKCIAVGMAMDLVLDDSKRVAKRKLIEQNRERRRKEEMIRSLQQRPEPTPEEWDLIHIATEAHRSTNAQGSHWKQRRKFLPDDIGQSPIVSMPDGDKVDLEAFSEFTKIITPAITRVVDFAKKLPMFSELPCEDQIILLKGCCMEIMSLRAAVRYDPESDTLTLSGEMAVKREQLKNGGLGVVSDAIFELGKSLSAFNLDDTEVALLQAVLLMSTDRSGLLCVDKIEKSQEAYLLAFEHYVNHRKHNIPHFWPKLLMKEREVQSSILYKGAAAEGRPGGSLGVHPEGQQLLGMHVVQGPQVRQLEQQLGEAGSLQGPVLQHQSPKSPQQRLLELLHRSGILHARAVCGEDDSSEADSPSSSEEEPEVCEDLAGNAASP
In short: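 Transient HepG2 transfection, NR-Gal4 chimera driving GAL4-UAS reporters; 24 h compound exposure; total RNA, oligo(dT) RT, PCR, fluorescent primer extension, capillary electrophoresis. Upward direction vs DMSO control.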

Measured: AC50

Sequence of E-selectin (Homo sapiens) (P16581 whole entry, looked up): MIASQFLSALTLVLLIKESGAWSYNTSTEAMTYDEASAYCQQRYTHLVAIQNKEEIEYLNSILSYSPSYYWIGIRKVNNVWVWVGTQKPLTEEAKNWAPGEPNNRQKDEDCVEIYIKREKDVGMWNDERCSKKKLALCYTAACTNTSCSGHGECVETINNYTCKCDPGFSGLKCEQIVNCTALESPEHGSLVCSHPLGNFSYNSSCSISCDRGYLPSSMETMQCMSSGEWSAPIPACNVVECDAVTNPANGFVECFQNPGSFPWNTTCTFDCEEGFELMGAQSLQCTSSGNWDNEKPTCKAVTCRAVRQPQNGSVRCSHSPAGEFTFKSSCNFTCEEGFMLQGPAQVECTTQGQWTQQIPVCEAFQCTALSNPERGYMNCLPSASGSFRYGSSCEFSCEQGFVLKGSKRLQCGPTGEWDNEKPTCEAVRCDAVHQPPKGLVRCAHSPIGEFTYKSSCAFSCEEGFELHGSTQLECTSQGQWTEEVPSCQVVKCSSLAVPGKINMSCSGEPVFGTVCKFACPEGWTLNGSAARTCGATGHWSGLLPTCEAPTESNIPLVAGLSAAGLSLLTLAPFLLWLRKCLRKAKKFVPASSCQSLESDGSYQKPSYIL

Oc1ccccc1O
active: [3] 1.73 µM | [5] 4.66 µM | [7] 5.45 µM | [11] 4.44 µM | [14] 9.58 µM | [15] 5.94 µM
not listed: [20]
inactive: all other assays above

CC(=O)[C@@]1(O)CC[C@H]2[C@@H]3CCC4=CC(=O)CC[C@]4(C)[C@H]3CC[C@@]21C
active: [12] 8.47 µM | [18] 26.6 µM
not listed: [16] | [20]
inactive: all other assays above

Cc1ccc(C(C)(C)C)c(O)c1
active: [2] 23.3 µM | [3] 34.5 µM | [5] 34.7 µM | [17] 31.3 µM
not listed: [15] | [20]
inactive: all other assays above

CCCCOC(=O)CCCCC(=O)OCCCC
inactive: all assays above

O=[Si]=O
not listed: [10] | [15] | [19]
inactive: all other assays above

CCN(CC)CCOc1ccc(C(=C(Cl)c2ccccc2)c2ccccc2)cc1
inactive: [1] | [2] | [20] | [10] | [19]
active: [3] 14.3 µM | [4] 18.9 µM | [5] 11.6 µM | [6] 9.04 µM | [7] 7.41 µM | [8] 10.9 µM | [9] 15.1 µM | [11] 11.7 µM | [12] 28 µM | [13] 6.1 µM | [14] 8.24 µM | [15] 13.1 µM | [16] 27.8 µM | [17] 5.39 µM | [18] 13 µM

COc1ccc(OC(F)(F)F)cc1CN[C@H]1CCCN[C@H]1c1ccccc1
active: [3] 9.58 µM | [5] 20 µM | [7] 32.8 µM | [11] 15 µM | [13] 3.29 µM | [17] 17.8 µM | [18] 20 µM
not listed: [15] | [20]
inactive: all other assays above
